± gives the standard deviation.
Key:
Details in all cases: modulator concentration 10 µM
[1] = tested on: RAW-Dual (murine macrophage reporter line); assay: NF-kB reporter (SEAP) activity fold change vs agonist alone; higher = enhanced NF-kB activity
Outline: (§1)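 RAW-Dual murine macrophage reporter cells were plated at 50 000 per well in 384-well plates, pin-transferred compound to 10 μM final, and pre-incubated for 1 hour at 37 °C before a PRR agonist was added and the cells incubated overnight. NF-κB activity was read from supernatant SEAP with QUANTI-Blue at 620 nm absorbance, and IRF activity from Lucia luciferase with QUANTI-Luc by luminescence. Each signal was expressed as fold change by dividing by the mean agonist-only control on the same plate. Two replicate plates were averaged, with errors obtained by propagation.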

[2] = tested on: RAW-Dual (murine macrophage reporter line); assay: IRF reporter (Lucia luciferase) activity fold change vs agonist alone; higher = enhanced IRF activity
Outline: as §1

[3] = tested on: RAW-Dual (murine macrophage reporter line); assay: viability score (confluency relative to resting cells, overnight) (fraction); higher = more viable, active = viable (0.7 or more)
Outline: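 RAW-Dual macrophages in 384-well plates were exposed overnight to compound at 10 μM final. Confluency was imaged with IncuCyte, and two confluency masks were generated with IncuCyte software over all imaged wells. The viability score is confluency expressed relative to resting cells. Compounds were called viable if both masks exceeded 70% of resting cells.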

[4] = agonist: CpG ODN 1826 0.5 ug/mL

| SMILES | NF-kB reporter [1, 4] | NF-kB reporter ([1]; agonist: LPS 0.1 ug/mL) | NF-kB reporter ([1]; agonist: MPLA […]) | IRF reporter ([2]; agonist: 3'3'-cGAMP 10 ug/mL) | IRF reporter ([2]; agonist: LPS 0.1 ug/mL) | IRF reporter ([2]; agonist: MPLA […]) | viability score [3] |
| --- | --- | --- | --- | --- | --- | --- | --- |
| O=c1[nH]c(=O)n([C@H]2C[C@H](O)[C@@H](CO)O2)cc1I | 1.11 ± 0.15 | 0.928 ± 0.058 | 0.992 ± 0.044 | 1.04 ± 0.068 | 0.992 ± 0.069 | 0.967 ± 0.15 | 0.998 (active) |
| Cc1c(C(=O)Nc2cccc3ccccc23)cccc1[N+](=O)[O-] | 0.854 ± 0.25 | 1.2 ± 0.12 | 1.04 ± 0.18 | 0.807 ± 0.034 | 1.22 ± 0.22 | 1.41 ± 0.42 | 0.633 (inactive) |
| CC(=O)ON=C1C(C)=C(C#N)C2C1C2(C)C (stereo unspecified) | 1.2 ± 0.096 | 1.01 ± 0.26 | 0.874 ± 0.32 | 0.718 ± 0.18 | 0.871 ± 0.25 | 0.857 ± 0.33 | 1.01 (active) |
| CC1(C)NC(=O)N(c2ccc([N+](=O)[O-])c(C(F)(F)F)c2)C1=O | 1.26 ± 0.41 | 1.11 ± 0.23 | 0.897 ± 0.052 | 0.868 ± 0.035 | 1.17 ± 0.21 | 1.25 ± 0.2 | 0.968 (active) |
| O=C(O[C@H]1C[C@H]2CC3C[C@@H](C1)N2CC3=O)c1c[nH]c2ccccc12 | 0.524 ± 0.055 | 0.598 ± 0.1 | 0.693 ± 0.03 | 0.92 ± 0.051 | 0.909 ± 0.03 | 0.912 ± 0.084 | 0.998 (active) |
| Cn1cc(CC(=O)NC2CCN(c3cc(C(F)(F)F)ncn3)CC2)c2ccccc21 | 1.45 ± 0.082 | 1.24 ± 0.1 | 1.13 ± 0.23 | 0.77 ± 0.039 | 1.24 ± 0.075 | 1.39 ± 0.1 | 0.929 (active) |
| Cc1cccc(N2C(=O)C(=Cc3cccc([N+](=O)[O-])c3)SC2=S)c1C | 0.964 ± 0.1 | 1.02 ± 0.094 | 0.937 ± 0.06 | 0.853 ± 0.035 | 1.57 ± 0.17 | 1.29 ± 0.11 | 0.989 (active) |
| O=C(c1ccc2ccccc2n1)N1CCc2ncncc2C1 | 1.08 ± 0.054 | 1.04 ± 0.083 | 0.862 ± 0.044 | 0.956 ± 0.063 | 1.09 ± 0.18 | 1.11 ± 0.27 | 1.01 (active) |
| Cc1cc2nc3sc(=Cc4ccc(F)cc4)c(=O)n3c2cc1C | 0.99 ± 0.12 | 0.932 ± 0.12 | 1.04 ± 0.097 | 0.817 ± 0.03 | 1.07 ± 0.12 | 1.07 ± 0.13 | 1.03 (active) |
| CS(=O)(=O)O.O=C(NC1CCN(CCCCC2(C(=O)NCC(F)(F)F)c3ccccc3-c3ccccc32)CC1)c1ccccc1-c1ccc(C(F)(F)F)cc1 | 0.0785 ± 0.0033 | 0.0479 ± 0.004 | 0.118 ± 0.0076 | 0.0799 ± 0.0056 | 0.0322 ± 0.0052 | 0.0401 ± 0.0064 | 0.258 (inactive) |
| N[C@@H](CSCCCO)C(=O)O | 0.987 ± 0.073 | 1.01 ± 0.051 | 0.937 ± 0.033 | 0.922 ± 0.077 | 0.995 ± 0.047 | 0.971 ± 0.089 | 1 (active) |
| COc1cc2nccc(Oc3ccc(NC(=O)Nc4cc(C)on4)c(Cl)c3)c2cc1OC | 0.178 ± 0.022 | 0.66 ± 0.062 | 0.639 ± 0.057 | 0.626 ± 0.028 | 0.938 ± 0.066 | 1.02 ± 0.1 | 1 (active) |
| Cl.Clc1ccc2nsnc2c1NC1=NCCN1 | 0.8 ± 0.14 | 0.932 ± 0.14 | 0.993 ± 0.076 | 0.791 ± 0.066 | 0.995 ± 0.17 | 1.06 ± 0.23 | 1 (active) |
| CC1c2cccc(O)c2C(=O)C2=C(O)C3(O)C(=O)C(C(N)=O)=C(O)C(N(C)C)C3C(O)C21.Cl (stereo unspecified) | 1.34 ± 0.32 | 1.15 ± 0.058 | 1.04 ± 0.074 | 0.795 ± 0.041 | 1.14 ± 0.15 | 1.02 ± 0.12 | 0.992 (active) |
| Cc1noc(C)c1CCC(=O)N1CCCC(c2nnc(C(F)(F)F)o2)C1 (stereo unspecified) | 0.991 ± 0.12 | 1.06 ± 0.087 | 0.923 ± 0.042 | 0.988 ± 0.082 | 1.12 ± 0.1 | 1.02 ± 0.077 | 1.01 (active) |
| CCCN1CCC(NCCc2cccc(Cl)c2)CC1 | 0.11 ± 0.018 | 0.9 ± 0.14 | 1.18 ± 0.091 | 0.704 ± 0.045 | 1.13 ± 0.18 | 1.13 ± 0.17 | 1 (active) |
| Cc1ccc(NC(=O)c2ccccc2Oc2ccccc2)cc1 | 0.689 ± 0.055 | 1.1 ± 0.097 | 1.24 ± 0.059 | 0.881 ± 0.08 | 1.09 ± 0.14 | 1.76 ± 0.41 | 1 (active) |
| CCOC(=O)c1c(C)n(-c2ccccc2)c2ccc(NS(=O)(=O)c3ccccc3)cc12 | 0.959 ± 0.16 | 0.95 ± 0.075 | 1.04 ± 0.087 | 0.932 ± 0.029 | 1.05 ± 0.13 | 1.21 ± 0.17 | 0.808 (active) |
| O=C(CC1Sc2ccccc2NC1=O)Nc1ccccc1Cl (stereo unspecified) | 1 ± 0.079 | 0.989 ± 0.067 | 1.01 ± 0.036 | 1.15 ± 0.21 | 1.04 ± 0.043 | 1.04 ± 0.15 | 1 (active) |
| CC(C)C(C(=O)Nc1ccc(F)cc1)N1C(=O)c2ccccc2C1=O (stereo unspecified) | 0.911 ± 0.079 | 1.06 ± 0.086 | 0.935 ± 0.077 | 0.957 ± 0.033 | 1.09 ± 0.15 | 0.943 ± 0.058 | 1.02 (active) |
| O=Cc1cn(CCOc2ccc(Cl)cc2)c2ccccc12 | 1.45 ± 0.12 | 0.883 ± 0.07 | 1.62 ± 0.06 | 0.685 ± 0.057 | 0.773 ± 0.081 | 0.613 ± 0.12 | 0.93 (active) |
| CCn1c2ccccc2c2cc(CNCCc3ccc(OC)cc3)ccc21 | 0.369 ± 0.048 | 0.539 ± 0.068 | 1.24 ± 0.1 | 0.479 ± 0.11 | 0.556 ± 0.025 | 2.16 ± 0.28 | 0.0492 (inactive) |
| CC(=O)Nc1ccc(C(=O)Nc2ccc(Cl)cn2)cc1 | 1.16 ± 0.099 | 1.1 ± 0.085 | 1.09 ± 0.11 | 0.942 ± 0.04 | 0.94 ± 0.086 | 1.09 ± 0.15 | 1.04 (active) |

— the supplement of paper PMC10646978
